Data: PubChem BioAssay (NCATS)
Where “and” joins values, the source holds several entries; their conditions need not be identical. Equal entries are not always repeated. Results filed as inconclusive are left out. Calls of active or inactive are those of the source. Calls follow the shape of the dose curve; as a rule, active = well fitted curve in the direction sought with a large enough effect; inconclusive = small, poorly fitted or top-dose-only effect, or another doubt; inactive = no such curve, though single readings can be large; an effect the other way counts as inactive or inconclusive. Residues, ends and D or L forms follow the SMILES beside them. *: point of attachment. Cbz = O=C(OCc1ccccc1)*

How the values were obtained:
[1] = target: Cellular tumor antigen p53 (Homo sapiens) (UniProt P04637); experiment: Primary qHTS for small molecule compounds that upregulate eGFP-tagged delta133p53alpha (in N-terminal) cells. (AID 2060322); details: NCI-H358 eGFP-delta133p53alpha fluorescence, 24 h; activation: stronger effect = higher value; also: nearly all actives have a fitted effect of over 75% in size;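 as to activation: 0% = DMSO vehicle and 100% = reference activator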
Chain of Cellular tumor antigen p53 (Homo sapiens) (P04637 whole entry, looked up): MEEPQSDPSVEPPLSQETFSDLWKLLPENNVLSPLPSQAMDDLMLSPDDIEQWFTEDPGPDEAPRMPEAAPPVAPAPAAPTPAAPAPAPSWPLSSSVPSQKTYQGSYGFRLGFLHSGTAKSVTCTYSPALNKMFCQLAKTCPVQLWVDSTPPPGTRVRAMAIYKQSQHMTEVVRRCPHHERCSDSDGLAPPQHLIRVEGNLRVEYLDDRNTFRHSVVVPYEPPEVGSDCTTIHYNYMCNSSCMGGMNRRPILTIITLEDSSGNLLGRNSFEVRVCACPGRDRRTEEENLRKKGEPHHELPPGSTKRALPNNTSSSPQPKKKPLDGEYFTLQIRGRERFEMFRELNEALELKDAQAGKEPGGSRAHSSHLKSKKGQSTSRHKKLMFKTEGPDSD
In short: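 NCI-H358 cells pre-induced 24 h with 10 ng/ml doxycycline to express N-terminal eGFP-delta133p53alpha, then dosed 24 h at 37C without doxycycline; fixed, Hoechst-stained, GFP intensity by laser scanning cytometry, normalized to DMSO (0%) and 57.5 uM 5-azacytidine (100%).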

[2] = BET inhibitor-based combinations targeting novel dependencies in MECOM-rearranged (r) AML: SET-2 cell line (AID 2202231); details: SET-2 AML cells viability, CellTiter-Glo luminescence, 48 h; viability: stronger effect = lower value, concentration not given here; also: nearly all actives have a fitted effect of over 35% in size;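 as to viability: plate controls were DMSO treated cells for no effect and wells without cells for full effect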
In short: (§1)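 A 48 hr incubation preceded viability reading by CellTiter-Glo, with 15 min room-temperature development. Dose series had 11 points; normalization used DMSO and empty wells; AUC was computed and mean-centered per line as Z-AUC.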

[3] = BET inhibitor-based combinations targeting novel dependencies in MECOM-rearranged (r) AML: MV-4-11 cell line (AID 2202233); details: MV-4-11 AML viability, CellTiter-Glo luminescence, 48 h; series mostly up to 46 µM; also: nearly all actives have a fitted effect of over 45% in size
In short: (§2)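 Each compound is tested in an 11-point concentration series against 500 seeded cells/well for 48 hr. The luminescent viability signal is normalized to DMSO and blank wells, then reduced to AUC and a cell-line-centred Z-AUC.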

[4] = BET inhibitor-based combinations targeting novel dependencies in MECOM-rearranged (r) AML: HNT-34 cell line (AID 2202234); details: HNT-34 AML viability, CellTiter-Glo luminescence, 48 h; series mostly up to 46 µM; also: nearly all actives have a fitted effect of over 35% in size
In short: as §2

[5] = BET inhibitor-based combinations targeting novel dependencies in MECOM-rearranged (r) AML: UCSD-AML1 cell line (AID 2202235); details: UCSD-AML1 AML cells viability, CellTiter-Glo, 48 h; series mostly up to 46 µM; also: nearly all actives have a fitted effect of over 40% in size
In short: as §2

[6] = BET inhibitor-based combinations targeting novel dependencies in MECOM-rearranged (r) AML: AML-191 cell line (AID 2202236; also: nearly all actives have a fitted effect of over 35% in size); details: AML-191 viability, CellTiter-Glo luminescence, 48 h; series mostly up to 46 µM
In short: as §1

[7] = BET inhibitor-based combinations targeting novel dependencies in MECOM-rearranged (r) AML: AML-194 cell line (AID 2202237; also: nearly all actives have a fitted effect of over 40% in size); details: AML-194 (MECOM-r AML) viability, CellTiter-Glo, 48 h; series mostly up to 46 µM
In short: as §1

[8] = BET inhibitor-based combinations targeting novel dependencies in MECOM-rearranged (r) AML: OCI-AML3 cell line (AID 2202232); details: CellTiter-Glo luminescence, 48 h; Potency: OCI-AML3 viability; series mostly up to 46 µM; also: nearly all actives have a fitted effect of over 35% in size
In short: as §1
Potency is read from the fitted curve at half-maximal effect.

CCOC(=O)[C@H](CCc1ccccc1)N[C@@H](C)C(=O)N1[C@H](C(=O)O)C[C@@H]2CCC[C@@H]21
inactive: activation [1] 5.08% | viability [2] 108% | Potency [3] | Potency [4] | Potency [5] | Potency [6] | Potency [7]

Cn1c(=O)c2c(ncn2CC(O)CO)n(C)c1=O (stereo not given)
inactive: activation [1] 5.02% and 16.6% | viability [2] 118% | Potency [3] | Potency [4] | Potency [7]

CCOC(=O)O[C@]1(C(=O)OCCl)CC[C@H]2[C@@H]3CCC4=CC(=O)C=C[C@]4(C)[C@H]3[C@@H](O)C[C@@]21C
active: Potency [2] 1.05 µM
inactive: activation [1] -7.34% | Potency [3] | Potency [4] | Potency [7]

C#CCC(Cc1cnc2nc(N)nc(N)c2n1)c1ccc(C(=O)N[C@@H](CCC(=O)O)C(=O)O)cc1 (stereo not given in full)
inactive: activation [1] -21.3%
active: Potency [2] 0.0019 µM | Potency [3] 0.0053 µM

COc1c(C)c2c(c(O)c1C/C=C(\C)CCC(=O)OCCN1CCOCC1)C(=O)OC2
inactive: activation [1] -10.7%
active: Potency [2] 1.32 µM | Potency [3] 0.662 µM | Potency [5] 1.18 µM | Potency [6] 1.32 µM

Cc1ccc(C(C)(O)c2nc3ccccc3s2)c(C)c1 (stereo not given)
active: Potency [2] 13.2 µM | Potency [3] 18.6 µM
inactive: activation [1] 5.91% | Potency [5] | Potency [6] | Potency [7]

CC1CNc2c(cccc2S(=O)(=O)N[C@@H](CCCN=C(N)N)C(=O)N2CC[C@@H](C)C[C@@H]2C(=O)O)C1 (stereo not given in full)
inactive: activation [1] 8.55% | viability [2] 116% | Potency [3] | Potency [4] | Potency [6] | Potency [7]

CCN(CC)CCCCNc1ncc2c(n1)N(C)C(=O)N(c1c(Cl)c(OC)cc(OC)c1Cl)C2
active: Potency [2] 18.6 µM | Potency [3] 14.8 µM | Potency [4] 10.5 µM
inactive: activation [1] -7.31%

CCN(CC)CCCC(C)Nc1nc(C)cc(Nc2ccc3nc(C)cc(N)c3c2)n1 (stereo not given)
inactive: activation [1] 4.87% | viability [2] 116% | Potency [5] | Potency [6] | Potency [7]
active: Potency [3] 29.5 µM

Cc1ccc(S(=O)(=O)NC(=O)NN2CC3CCCC3C2)cc1 (stereo not given)
inactive: activation [1] 8.47% and 8.97% | viability [2] 120% | Potency [3] | Potency [4] | Potency [5] | Potency [6] | Potency [7]

Cc1nnc(NS(=O)(=O)c2ccc(N)cc2)s1
inactive: activation [1] -14.2% and -3.76% | viability [2] 113% | Potency [3] | Potency [5] | Potency [6] | Potency [7]

COc1ccc(CCN(C)CCCOc2ccc(S(=O)(=O)c3[nH]c4ccccc4c3C(C)C)cc2)cc1OC
inactive: activation [1] -2.61%
active: Potency [2] 26.3 µM | Potency [3] 11.8 µM | Potency [4] 18.6 µM | Potency [5] 14.8 µM | Potency [6] 18.6 µM | Potency [7] 14.8 µM

CCOC(=O)C1=C[C@@H](OC(CC)CC)[C@H](NC(C)=O)[C@@H](N)C1
inactive: activation [1] -8.89% | viability [2] 112% | Potency [3] | Potency [4] | Potency [5] | Potency [7]

CCC(=O)O[C@]1(C(=O)CCl)[C@@H](C)C[C@H]2[C@@H]3CCC4=CC(=O)C=C[C@]4(C)[C@@]3(F)[C@@H](O)C[C@@]21C
inactive: activation [1] 6.69% and -0.269% | viability [2] 97.3% | Potency [5]
active: Potency [3] 20.9 µM

C#CCN[C@@H]1CCc2ccccc21
inactive: activation [1] -13.4% and -11.3% | viability [2] 116% | Potency [3] | Potency [4] | Potency [5] | Potency [6] | Potency [7]

C[C@H]1COc2c(N3CCN(C)CC3)c(F)cc3c(=O)c(C(=O)O)cn1c23
inactive: activation [1] -12.8% | viability [2] 108% | Potency [3] | Potency [4] | Potency [5] | Potency [6] | Potency [7]

O=C(O)CCNC(=O)c1ccc(N=Nc2ccc(O)c(C(=O)O)c2)cc1
inactive: activation [1] -19.8% and -1.86% | viability [2] 118% | Potency [3] | Potency [4] | Potency [5] | Potency [6] | Potency [7]

C[C@@H](CN1CC(=O)NC(=O)C1)N1CC(=O)NC(=O)C1
active: Potency [3] 14.8 µM | Potency [6] 13.2 µM | Potency [7] 16.6 µM
inactive: activation [1] -3.95% and 20.4% | viability [2] 92.4% | Potency [4]

CC(C)(C)c1cc(C(C)(C)C)c(NC(=O)c2c[nH]c3ccccc3c2=O)cc1O
active: Potency [8] 20.9 µM | Potency [3] 23.5 µM
inactive: activation [1] 27.3%

CC(Oc1ccc(O)cc1)(P(=O)(O)O)P(=O)(O)O
inactive: activation [1] -17.7% | Potency [8] | Potency [3] | Potency [4] | Potency [5] | Potency [6] | Potency [7]

CCOC(=O)[C@H](CCc1ccccc1)N[C@H]1CS[C@H](c2cccs2)CN(CC(=O)O)C1=O
active: Potency [8] 20.9 µM | Potency [3] 20.9 µM
inactive: activation [1] -24.3% and -1.2% | Potency [5]

Cc1nc2cnc3ccc(C#Cc4cccnc4)cc3c2n1-c1ccc(C(C)(C)C#N)cc1
inactive: activation [1] 35.7%
active: Potency [8] 2.95 µM | Potency [3] 0.742 µM | Potency [4] 0.525 µM | Potency [5] 0.296 µM | Potency [6] 0.59 µM

CC(C)C[C@@H](C=O)NC(=O)[C@H](CC(C)C)NC(=O)[C@H](CC(C)C)NC(=O)OCc1ccccc1 (Cbz-Leu-Leu-Leu-aldehyde)
active: Potency [1] 2.73 µM | Potency [8] 1.86 µM | Potency [3] 2.35 µM | Potency [4] 2.35 µM | Potency [5] 2.95 µM | Potency [6] 2.35 µM | Potency [7] 2.63 µM

Cc1c(C(=O)NN2CCCCC2)nn(-c2ccc(Cl)cc2Cl)c1-c1ccc(Cl)cc1
active: Potency [3] 20.9 µM
inactive: activation [1] 8.47% and -3.72% | Potency [8] | Potency [5]

O=C(O)[C@H](O)[C@@H](O)[C@H](O[C@@H]1O[C@H](CO)[C@H](O)[C@H](O)[C@H]1O)[C@H](O)CO
inactive: activation [1] -12.6% | Potency [8] | Potency [3] | Potency [4] | Potency [5] | Potency [7]

Oc1cc2c(cc1O)C1c3ccc(O)c(O)c3OCC1(O)C2 (stereo not given)
inactive: activation [1] -7.38%
active: Potency [8] 23.5 µM | Potency [3] 23.5 µM | Potency [5] 20.9 µM

C[C@]12C=CC(=O)C=C1CC[C@@H]1[C@@H]2C(=O)C[C@@]2(C)[C@H]1CC[C@]2(O)C(=O)CO
inactive: activation [1] -20.1% and 2.21% | Potency [8] | Potency [3] | Potency [4] | Potency [6] | Potency [7]

CN1C(C(=O)Nc2ccccn2)=C(O)c2sc(Cl)cc2S1(=O)=O
inactive: activation [1] -22.9% | Potency [8] | Potency [3] | Potency [4] | Potency [5] | Potency [6]

O=C(O)[C@H](Cc1c[nH]c2ccccc12)N1C(=O)c2ccccc2C1=O
inactive: activation [1] -29% | Potency [8] | Potency [3] | Potency [4] | Potency [6] | Potency [7]

CC(Cc1ccc(O)c(O)c1)(NN)C(=O)O (stereo not given)
inactive: activation [1] -5.67% | Potency [8] | Potency [3] | Potency [4] | Potency [5] | Potency [6] | Potency [7]

Oc1ccc(C2CCN(c3ccnc4ccccc34)CC2)cc1O
active: Potency [8] 13.2 µM | Potency [3] 9.34 µM
inactive: activation [1] 25.9% | Potency [5]

CC1=CC(=O)c2ccccc2C1=O
inactive: activation [1] 1.69% and -31.8%
active: Potency [8] 18.6 µM | Potency [3] 7.42 µM | Potency [4] 23.5 µM | Potency [7] 18.6 µM

O=C(O)CCC1CCC(c2cc(F)ccc2F)(S(=O)(=O)c2ccc(Cl)cc2)CC1 (stereo not given)
inactive: activation [1] 33.4% | Potency [8] | Potency [3] | Potency [4] | Potency [7]

Clc1ccc(C(Cn2ccnc2)OCc2ccc(Sc3ccccc3)cc2)c(Cl)c1 (stereo not given)
inactive: activation [1] -3.95% and 8.63% | Potency [8]
active: Potency [3] 14.8 µM | Potency [4] 20.9 µM | Potency [5] 20.9 µM

CN(C)CCc1c[nH]c2ccc(CS(=O)(=O)N3CCCC3)cc12
inactive: activation [1] -5.58% | Potency [8] | Potency [3] | Potency [4] | Potency [5] | Potency [6] | Potency [7]

Oc1cccc(-c2nc(N3CCOCC3)c3oc4ncccc4c3n2)c1
active: Potency [8] 0.0661 µM | Potency [3] 0.0525 µM
inactive: activation [1] 27.8%

CCOC(=O)[C@@H](N)CCC(=O)N[C@@H](CSCc1ccccc1)C(=O)N[C@@H](C(=O)OCC)c1ccccc1
active: Potency [8] 10.5 µM | Potency [3] 18.6 µM | Potency [4] 26.3 µM | Potency [6] 16.6 µM
inactive: activation [1] -1.42%

O=C(Nc1nnc(-c2ccco2)o1)c1cc(-c2ccccc2)nc2ccccc12
active: Potency [8] 14.8 µM | Potency [3] 20.9 µM | Potency [4] 10.5 µM | Potency [5] 8.33 µM | Potency [6] 11.8 µM | Potency [7] 13.2 µM
inactive: activation [1] -15%

Cc1cc([C@@H](C)Nc2ccccc2C(=O)O)c2nc(N3CCOCC3)cc(=O)n2c1
active: Potency [8] 1.32 µM | Potency [3] 6.61 µM
inactive: activation [1] 14.9%

COc1ccc(-c2cc(=O)c3c(O)cc(O[C@@H]4O[C@H](CO[C@@H]5O[C@@H](C)[C@H](O)[C@@H](O)[C@H]5O)[C@@H](O)[C@H](O)[C@H]4O)cc3o2)cc1O
inactive: activation [1] 25.9% | Potency [8] | Potency [3] | Potency [4] | Potency [5] | Potency [6] | Potency [7]

COC(=O)Nc1ccc(-c2nc(N3CCOCC3)c3cnn(C4CCN(C(=O)OC)CC4)c3n2)cc1
active: Potency [8] 4.17 µM | Potency [3] 1.18 µM | Potency [4] 0.742 µM
inactive: activation [1] 11.3%

Nc1nc2[nH]cc(CCc3ccc(C(=O)N[C@@H](CCC(=O)O)C(=O)O)cc3)c2c(=O)[nH]1
active: Potency [8] 0.662 µM | Potency [3] 0.372 µM | Potency [5] 1.05 µM
inactive: activation [1] -41.3% | Potency [4] | Potency [7]

COc1c(C)cnc(Cn2cnc3c(Cl)nc(N)nc32)c1C
inactive: activation [1] -17.3%
active: Potency [8] 0.372 µM | Potency [3] 0.118 µM | Potency [5] 0.209 µM
